PubChem BioAssay AID1159580 (chemical genetic matrix, 2015)
Out of some 5,500 compounds screened, about 2,000 (36%) were called active. Not shown: some 18% with an inconclusive outcome. Cut-off read from the data, not from the text of the source: active = normalized growth mostly below about 0.91 (no sharp cut-off); inconclusive = no clear call, values can overlap the other calls; inactive = mostly above about 0.92. The list shows a part of the results.

Assay: chemical genetic growth profiling, strain panel (AID 1159580);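 note: tested at 20 µM; growth read once vehicle control cultures reached saturation at 30 °C; 1 = growth at the plate median or of vehicle wells; lower values mean less growth of the strain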
Details: S. cerevisiae deletion strains, growth OD

Measured: normalized growth

CCCCCCCCCCCC1=C(O)C(=O)C=C(O)C1=O
active: locus YAL013W, strain DEP1, stronger effect = lower value 0.662 | locus YAL021C, strain ccr4, stronger effect = lower value 0.835 | locus YAL026C, strain drs2, stronger effect = lower value 0.394 | locus YAL030W, strain snc1, stronger effect = lower value 0.889 | locus YBL061C, strain skt5, stronger effect = lower value 0.795 | locus YBR009C, strain hhf1, stronger effect = lower value 0.853 | locus YBR023C, strain chs3, stronger effect = lower value 0.815 | locus YBR171W, strain sec66, stronger effect = lower value 0.853 | locus YBR231C, strain swc5, stronger effect = lower value 0.77 | locus YBR279W, strain paf1, stronger effect = lower value 0.762 | locus YCL011C, strain gbp2, stronger effect = lower value 0.822 | locus YCL016C, strain dcc1, stronger effect = lower value 0.886 | locus YCL029C, strain bik1, stronger effect = lower value 0.89 | locus YCL061C, strain MRC1, stronger effect = lower value 0.628 | locus YCL069W, strain vba3, stronger effect = lower value 0.538 | locus YCR088W, strain abp1, stronger effect = lower value 0.723 | locus YDL035C, strain GPR1, stronger effect = lower value 0.525 | locus YDL074C, strain BRE1, stronger effect = lower value 0.365 | locus YDL185W, strain tfp1, stronger effect = lower value 0.503 | locus YDL192W, strain arf1, stronger effect = lower value 0.834 | locus YDR001C, strain nth1, stronger effect = lower value 0.786 | locus YDR069C, strain doa4, stronger effect = lower value 0.692 | locus YDR101C, strain arx1, stronger effect = lower value 0.871 | locus YDR137W, strain rgp1, stronger effect = lower value 0.81 | locus YDR150W, strain NUM1, stronger effect = lower value 0.673 | locus YDR159W, strain sac3, stronger effect = lower value 0.822 | locus YDR162C, strain NBP2, stronger effect = lower value 0.338 | locus YDR195W, strain ref2 0.853 | locus YDR297W, strain sur2, stronger effect = lower value 0.87 | locus YDR334W, strain swr1, stronger effect = lower value 0.259 | locus YDR335W, strain msn5, stronger effect = lower value 0.599 | locus YDR392W, strain spt3, stronger effect = lower value 0.16 | locus YDR502C, strain sam2, stronger effect = lower value 0.886 | locus YEL003W, strain gim4, stronger effect = lower value 0.851 | locus YEL037C, strain rad23, stronger effect = lower value 0.467 | locus YEL061C, strain CIN8 (second series), stronger effect = lower value 0.493 | locus YEL061C, strain CIN8, stronger effect = lower value 0.665 | locus YER015W, strain faa2, stronger effect = lower value 0.748 | locus YER111C, strain swi4, stronger effect = lower value 0.265 | locus YER155C, strain BEM2 (second series), stronger effect = lower value 0.615 | locus YFR010W, strain ubp6, stronger effect = lower value 0.507 | locus YGL078C, strain dbp3, stronger effect = lower value 0.822 | locus YGL086W, strain mad1, stronger effect = lower value 0.798 | locus YGL167C, strain pmr1, stronger effect = lower value 0.882 | locus YGL173C, strain kem1, stronger effect = lower value 0.703 | locus YGL227W, strain vid30, stronger effect = lower value 0.909 | locus YGL253W, strain hxk2, stronger effect = lower value 0.359 | locus YGR078C, strain PAC10, stronger effect = lower value 0.684 | locus YGR135W, strain pre9, stronger effect = lower value 0.888 | locus YHR013C, strain ard1, stronger effect = lower value 0.743 | locus YHR027C, strain rpn1, stronger effect = lower value 0.605 | locus YHR030C, strain SLT2, stronger effect = lower value 0.596 | locus YHR129C, strain ARP1, stronger effect = lower value 0.67 | locus YHR142W, strain chs7, stronger effect = lower value 0.274 | locus YHR200W, strain rpn10, stronger effect = lower value 0.89 | locus YIL066C, strain RNR3, stronger effect = lower value 0.856 | locus YIL125W, strain kgd1, stronger effect = lower value 0.623 | locus YJL092W, strain hpr5, stronger effect = lower value 0.684 | locus YJL095W, strain BCK1 (second series), stronger effect = lower value 0.88 | locus YJL095W, strain BCK1, stronger effect = lower value 0.68 | locus YJL115W, strain asf1, stronger effect = lower value 0.72 | locus YJL154C, strain vps35, stronger effect = lower value 0.521 | locus YJL164C, strain tpk1, stronger effect = lower value 0.83 | locus YJL166W, strain qcr8, stronger effect = lower value 0.792
inactive: locus YBR021W, strain FUR4, stronger effect = lower value 0.916 | locus YBR229C, strain ROT2, stronger effect = lower value 1 | locus YDL005C, strain med2, stronger effect = lower value 0.961 | locus YDL040C, strain nat1, stronger effect = lower value 0.95 | locus YDL101C, strain DUN1, stronger effect = lower value 0.994 | locus YDL134C, strain PPH21, stronger effect = lower value 0.956 | locus YDR318W, strain mcm21, stronger effect = lower value 0.955 | locus YDR388W, stronger effect = lower value 0.98 | locus YER016W, strain bim1, stronger effect = lower value 0.944 | locus YER110C, stronger effect = lower value 0.976 | locus YER155C, strain BEM2, stronger effect = lower value 0.925 | locus YER167W, strain BCK2, stronger effect = lower value 0.952 | locus YGL240W, strain doc1, stronger effect = lower value 0.923 | locus YGL248W, strain PDE1, stronger effect = lower value 0.92 | locus YGR252W, strain gcn5, stronger effect = lower value 0.95 | locus YHR079C, strain IRE1 (second series), stronger effect = lower value 0.991 | locus YHR094C, strain hxt1, stronger effect = lower value 0.994 | locus YIL073C, strain SPO22, stronger effect = lower value 0.933 | locus YIR030C, strain dcg1, stronger effect = lower value 0.972 | locus YJL129C, strain trk1, stronger effect = lower value 0.999 | locus YJL134W, strain LCB3, stronger effect = lower value 0.984
